According to PubChem BioAssay (NCI):
Compounds without any hit were thinned out: in the full panel of roughly 83,000, 20% have a hit.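 Growth was measured after 48 h exposure to one concentration of compound in 96-well plates. Values under 10 count as active.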 Activity calls are given as the source filed them.

Experiments:
Assay in all cases: NCI-60 one-dose screen, 48 h (100 = growth as untreated, 0 = no growth, -100 = all killed)
SR leukemia = settings: 10 µM unless noted
RPMI-8226 leukemia = settings: 10 µM
OVCAR-8 ovarian = settings: 10 µM unless noted
SK-OV-3 ovarian = settings: 10 µM
IGROV1 ovarian = settings: 10 µM unless noted
OVCAR-3 ovarian = settings: 10 µM unless noted
HS 578T breast = settings: 10 µM unless noted
NCI/ADR-RES ovarian = settings: 10 µM unless noted
T-47D breast = settings: 10 µM
BT-549 breast = settings: 10 µM unless noted
MDA-MB-435 melanoma = settings: 10 µM unless noted
SW-620 colon = settings: 10 µM unless noted
MCF7 breast = settings: 10 µM unless noted
HCT-116 colon = settings: 10 µM unless noted
HCC-2998 colon = settings: 10 µM unless noted
KM12 colon = settings: 10 µM unless noted
OVCAR-5 ovarian = settings: 10 µM unless noted
OVCAR-4 ovarian = settings: 10 µM unless noted

Measured: growth

O=C1c2[nH]cc(CN[C@@H]3CCCN3)c2C(=O)c2c1c(O)c1ccccc1c2O
inactive: NCI/ADR-RES ovarian 20.3% | BT-549 breast 41.1%
active: SR leukemia -69.6% | RPMI-8226 leukemia -55.5% | OVCAR-8 ovarian -92% | SK-OV-3 ovarian -100% | IGROV1 ovarian -83% | OVCAR-3 ovarian -95.9% | HS 578T breast -50% | T-47D breast -72.4% | MDA-MB-435 melanoma -98.3% | SW-620 colon -98.1% | MCF7 breast -96.5% | HCT-116 colon -82.8% | HCC-2998 colon -85.8% | KM12 colon -89.8%

N#C/C(=C\c1ccc[nH]1)c1cc2ccccc2[nH]1
inactive: SR leukemia 68.3% | OVCAR-8 ovarian 74.9% | OVCAR-5 ovarian 82.4% | OVCAR-4 ovarian 24.1% | IGROV1 ovarian 59.2% | OVCAR-3 ovarian 81.1% | HS 578T breast 87.5% | NCI/ADR-RES ovarian 76.9% | BT-549 breast 66.9% | MDA-MB-435 melanoma 83.2% | SW-620 colon 96.3% | HCT-116 colon 63.4% | HCC-2998 colon 63.8% | KM12 colon 30.7%
active: MCF7 breast 9.04%

CCOC(=O)c1sc(NC(=O)CN2CCC(Cc3ccccc3)CC2)nc1C
inactive: SR leukemia 83.7% | OVCAR-8 ovarian 110% | OVCAR-5 ovarian 103% | OVCAR-4 ovarian 98.6% | SK-OV-3 ovarian 102% | IGROV1 ovarian 87.6% | OVCAR-3 ovarian 108% | HS 578T breast 83.4% | NCI/ADR-RES ovarian 94.1% | T-47D breast 101% | BT-549 breast 104% | MDA-MB-435 melanoma 105% | SW-620 colon 95.8% | MCF7 breast 94.4% | HCT-116 colon 81.5% | HCC-2998 colon 102% | KM12 colon 106%

COc1ccc(-c2c(-c3cc4c(c(OC)c3OC)OCO4)noc2N)cc1
active: OVCAR-3 ovarian -38.1% | NCI/ADR-RES ovarian 2.53% | MDA-MB-435 melanoma -32.1%
inactive: SR leukemia 10.9% | RPMI-8226 leukemia 17.3% | OVCAR-8 ovarian 32.1% | SK-OV-3 ovarian 16.2% | IGROV1 ovarian 46.3% | HS 578T breast 16% | T-47D breast 47.5% | BT-549 breast 60.1% | SW-620 colon 17.9% | MCF7 breast 19.7% | HCT-116 colon 22.2% | HCC-2998 colon 20.6% | KM12 colon 18.9%

O=c1c2c(=NCCN3CCCC3)cc3c(=O)n(CCCN4CCOCC4)c(=O)c4ccc(c(O)n1CCCN1CCOCC1)c2c4-3
inactive: SR leukemia 13.5% | OVCAR-8 ovarian 11.9%
active: OVCAR-5 ovarian -10.9% | OVCAR-4 ovarian -49.1% | IGROV1 ovarian 2.41% | OVCAR-3 ovarian -8.68% | HS 578T breast -13.9% | NCI/ADR-RES ovarian -2.98% | BT-549 breast -34.9% | MDA-MB-435 melanoma -87.9% | SW-620 colon -15.5% | MCF7 breast -17.7% | HCT-116 colon 0.411% | HCC-2998 colon -45.8% | KM12 colon -20.9%

c1ccc2c(c1)oc1cc3c(cc12)nnc1cccn13
inactive: SR leukemia 94.6% | OVCAR-8 ovarian 102% | OVCAR-5 ovarian 116% | OVCAR-4 ovarian 107% | SK-OV-3 ovarian 108% | IGROV1 ovarian 87.4% | OVCAR-3 ovarian 107% | HS 578T breast 108% | NCI/ADR-RES ovarian 111% | T-47D breast 85.4% | BT-549 breast 97.9% | MDA-MB-435 melanoma 105% | MCF7 breast 82.3% | HCT-116 colon 100% | HCC-2998 colon 110% | KM12 colon 99.8%

O=C1CCC(N2Cc3c(C#CCCCNC(=O)c4cc5c(o4)C(=O)c4ccccc4C5=O)cccc3C2=O)C(=O)N1 (centres undefined)
inactive: SR leukemia 12.1% | OVCAR-5 ovarian 20.2% | NCI/ADR-RES ovarian 89.6%
active: OVCAR-8 ovarian 4.59% | OVCAR-4 ovarian -98.5% | IGROV1 ovarian -5.62% | OVCAR-3 ovarian -37.3% | HS 578T breast -32.8% | T-47D breast 7.33% | BT-549 breast -94.8% | MDA-MB-435 melanoma -94.5% | SW-620 colon -34.7% | MCF7 breast -68.6% | HCT-116 colon -25.5% | HCC-2998 colon -64.1% | KM12 colon -1.98%

O=C1CCC(N2C(=O)c3cccc(NCCOCCOCCNC(=O)c4cc5c(o4)C(=O)c4ccccc4C5=O)c3C2=O)C(=O)N1 (centres undefined)
inactive: NCI/ADR-RES ovarian 93.7%
active: SR leukemia 9.2% | OVCAR-8 ovarian 3.28% | OVCAR-5 ovarian -90.8% | OVCAR-4 ovarian -93.5% | IGROV1 ovarian -16.1% | OVCAR-3 ovarian -40.6% | HS 578T breast -29.7% | T-47D breast 4.87% | BT-549 breast -89.3% | MDA-MB-435 melanoma -92.1% | MCF7 breast -61.3% | HCT-116 colon -16.1% | HCC-2998 colon -61.7% | KM12 colon -8.32%

CCCCOC(=O)C1OC(Oc2ccc3c(C)cc(=O)oc3c2)[C@@H](OC(C)=O)C(OC(C)=O)C1OC(C)=O (some centres undefined)
inactive: SR leukemia 88.1% | RPMI-8226 leukemia 97.9% | OVCAR-8 ovarian 104% | OVCAR-4 ovarian 101% | IGROV1 ovarian 101% | OVCAR-3 ovarian 108% | HS 578T breast 101% | NCI/ADR-RES ovarian 99.9% | BT-549 breast 103% | MDA-MB-435 melanoma 101% | SW-620 colon 102% | MCF7 breast 91.5% | HCT-116 colon 88.1% | HCC-2998 colon 109% | KM12 colon 99.4%

O=C1c2c(c3c4cc(Br)ccc4[nH]c3c3ccc4ccccc4c23)C(=O)N1O
inactive: SR leukemia 33.9% | RPMI-8226 leukemia 58.9% | OVCAR-8 ovarian 84.1% | IGROV1 ovarian 70.2% | OVCAR-3 ovarian 107% | HS 578T breast 117% | NCI/ADR-RES ovarian 98.1% | T-47D breast 69.3% | BT-549 breast 93.4% | MDA-MB-435 melanoma 94.6% | SW-620 colon 68.8% | MCF7 breast 43.3% | HCT-116 colon 83.6% | HCC-2998 colon 95.1% | KM12 colon 87.5%

Cc1ccc2nc(NC(=O)CSC(=S)N3CCN(C)CC3)sc2c1
inactive: SR leukemia 138% | RPMI-8226 leukemia 106% | OVCAR-8 ovarian 75.6% | SK-OV-3 ovarian 108% | IGROV1 ovarian 86.7% | OVCAR-3 ovarian 120% | HS 578T breast 114% | NCI/ADR-RES ovarian 89% | T-47D breast 105% | BT-549 breast 97.4% | MDA-MB-435 melanoma 101% | MCF7 breast 93% | HCT-116 colon 97.2%

CCN(CC)c1ccc(/C=C(\C#N)c2cc3ccccc3[nH]2)cc1
active: MDA-MB-435 melanoma 1.8%
inactive: SR leukemia 24.6% | OVCAR-8 ovarian 63.4% | OVCAR-5 ovarian 72.4% | OVCAR-4 ovarian 68.2% | IGROV1 ovarian 65.1% | OVCAR-3 ovarian 20.9% | HS 578T breast 58.3% | NCI/ADR-RES ovarian 35.4% | BT-549 breast 69.5% | SW-620 colon 23.3% | MCF7 breast 23.7% | HCT-116 colon 31.5% | HCC-2998 colon 77.8% | KM12 colon 21.7%

COc1ccc(/C=C(\C#N)c2cc3ccccc3n2C)cc1
inactive: SR leukemia 18.7% | OVCAR-8 ovarian 34.2% | OVCAR-5 ovarian 39.7% | OVCAR-4 ovarian 37.1% | IGROV1 ovarian 34.7% | BT-549 breast 51.2% | SW-620 colon 20% | MCF7 breast 15.4% | HCT-116 colon 18.2% | HCC-2998 colon 24.8% | KM12 colon 16.8%
active: OVCAR-3 ovarian -34.3% | HS 578T breast 2.89% | NCI/ADR-RES ovarian 8.82% | MDA-MB-435 melanoma -49.1%

COc1c(Cl)ccc2c(-c3nc4cc(Cl)c(F)cc4s3)cc(=O)oc12
inactive: SR leukemia 23.2% | RPMI-8226 leukemia 49% | OVCAR-8 ovarian 62.5% | SK-OV-3 ovarian 104% | OVCAR-3 ovarian 75.5% | HS 578T breast 100% | NCI/ADR-RES ovarian 33% | BT-549 breast 107% | MDA-MB-435 melanoma 102% | MCF7 breast 96.2% | HCT-116 colon 88.4% | HCC-2998 colon 108% | KM12 colon 79.4%
active: IGROV1 ovarian -59.8%

O=c1c2c(=NCCN3CCCC3)cc3c(=O)n(CCCN4CCOCC4)c(=O)c4c(-c5ccc(CN6CCCC6)cc5)cc(c(O)n1CCCN1CCOCC1)c2c4-3
active: SR leukemia 3.49% | OVCAR-8 ovarian -10.7% | OVCAR-5 ovarian -34.6% | OVCAR-4 ovarian -50.7% | IGROV1 ovarian -25.4% | OVCAR-3 ovarian -22.5% | HS 578T breast -26.3% | NCI/ADR-RES ovarian -0.981% | BT-549 breast -50.9% | MDA-MB-435 melanoma -90.1% | SW-620 colon -45.2% | MCF7 breast -34.8% | HCT-116 colon -23.8% | HCC-2998 colon -63.7% | KM12 colon -47.7%

c1ccc(-c2n(Cc3ccc4ccccc4c3)c3ccccc3[n+]2Cc2ccc3ccccc3c2)cc1
inactive: NCI/ADR-RES ovarian 46.4%
active: SR leukemia -23.6% | OVCAR-8 ovarian -22.9% | OVCAR-5 ovarian 2.69% | OVCAR-4 ovarian -4.85% | IGROV1 ovarian -77.5% | OVCAR-3 ovarian -84.2% | HS 578T breast -33.8% | BT-549 breast -28.2% | MDA-MB-435 melanoma -76.4% | SW-620 colon -48.5% | MCF7 breast -44.2% | HCT-116 colon -85.4% | HCC-2998 colon -79.3% | KM12 colon -86.8%

COc1cc(OCc2cccc(-c3ccc(C(O)c4nccs4)cc3)c2C)cc(OC)c1C=O (centres undefined)
active: MCF7 breast 7.09%
inactive: SR leukemia 53.1% | RPMI-8226 leukemia 22.1% | OVCAR-8 ovarian 59.8% | OVCAR-4 ovarian 15.9% | IGROV1 ovarian 21% | OVCAR-3 ovarian 48.1% | HS 578T breast 67.1% | NCI/ADR-RES ovarian 58.1% | BT-549 breast 39.6% | MDA-MB-435 melanoma 30.8% | SW-620 colon 56% | HCT-116 colon 23.1% | HCC-2998 colon 73.9% | KM12 colon 71%

O=C1c2cc(S(=O)(=O)O)ccc2C(=O)c2c1cccc2[N+](=O)[O-]
inactive: SR leukemia 98.2% | OVCAR-8 ovarian 95.6% | OVCAR-5 ovarian 110% | OVCAR-4 ovarian 115% | SK-OV-3 ovarian 106% | IGROV1 ovarian 120% | OVCAR-3 ovarian 114% | HS 578T breast 106% | NCI/ADR-RES ovarian 111% | T-47D breast 103% | BT-549 breast 98.3% | MDA-MB-435 melanoma 105% | MCF7 breast 101% | HCT-116 colon 106% | HCC-2998 colon 110% | KM12 colon 104%

CN1CCN(c2ccc3nc(-c4ccc5nc(-c6ccc(C(F)(F)F)cc6)[nH]c5c4)[nH]c3c2)CC1
inactive: OVCAR-8 ovarian 65.5% | IGROV1 ovarian 71.2% | HS 578T breast 26.4% | NCI/ADR-RES ovarian 102% | T-47D breast 57.9% | BT-549 breast 84.6% | MDA-MB-435 melanoma 49.8% | HCT-116 colon 21.1% | HCC-2998 colon 87.2% | KM12 colon 49.7%
active: SR leukemia -18.5% | RPMI-8226 leukemia -9.04% | OVCAR-3 ovarian -17.3% | SW-620 colon 1.32% | MCF7 breast 4.4%
